The inhibition is the drop in the measured response relative to a control, in per cent.

For 47 molecules, inhibition results are on record in PubChem BioAssay AID2071 (Sanford-Burnham Center for Chemical Genomics, 2009).

In all, about 280,000 compounds went through this assay and about 1,700 (0.61%) were called active. Cut-off read from the data, not from the text of the source: active = inhibition mostly above about 24% (no sharp cut-off); inactive = mostly below about 32%. What follows is part of a selection rich in actives, with near analogues and random picks from the rest.

The nature of the assay: NALP1 inflammasome inhibitors in reconstituted yeast, colorimetric, S. cerevisiae, triplicate retest (AID 2071). Conditions: S. cerevisiae NALP1/ASC/caspase-1 growth, X-gal OD620, 72 h, stronger effect = higher value.

With `COC(=O)c1ccc(COc2ccc(/C=C/C(=O)c3ccc(OC)c(CSCC(=O)O)c3)cc2OC)cc1`, the inhibition (at 10 µM unless noted) was 34.2% (active).
Consider `COc1cc(/C=N/O)ccc1OCc1ccc([N+](=O)[O-])cc1`, for which the inhibition (at 10 µM unless noted) was 12.2% (inactive).
On the same count and under the same terms, with `COc1ccc(C(=O)/C=C/c2ccc(-c3ccccc3)cc2)cc1CSCC(=O)O` the figure was 3% (inactive).
The same measure, in the same setting: next, `CC(=O)Nc1ccc(N2C(=O)CC(Sc3nccc(C)n3)C2=O)cc1` (stereo not given): -0.3% (inactive).
Regarding `Cn1c(NC(=O)c2ccccc2)nc2ccccc21`, the inhibition (at 10 µM unless noted) was 7.4% (inactive).
For the molecule `CCc1ccc(S(=O)(=O)N/N=C\c2ccc([N+](=O)[O-])o2)cc1`, the inhibition (at 10 µM unless noted) was 9.4% (inactive).
In the case of `Cc1ccc(C(C[N+](=O)[O-])c2c(C)cc3ccccn23)cc1` (stereo not given), the inhibition (at 10 µM unless noted) is 98.9% (active).
For the molecule `Cc1cc2ccccn2c1C(=O)c1cccc(F)c1`, the inhibition (at 10 µM unless noted) is 17.6% (inactive).
Turning to `CCC1=Nc2cc(C(=O)NCCCN3CCOCC3)ccc2Sc2ccc(Br)cc21`, the inhibition (at 10 µM unless noted) was 7.2% (inactive).
Still for that read-out and setting: with `CCc1ccc(CN(C)C(=O)C2CCC(=O)N(Cc3cccc(OC)c3)C2)nc1` (stereo not given) the figure was 9.6% (inactive); with `Cc1oc2cc3oc(=O)ccc3cc2c1C`, 8.6% (inactive).
For the molecule `CN(C)CCCN(C(=O)COc1ccccc1)c1nc2c(Cl)cccc2s1`, the inhibition (at 10 µM unless noted) was 3.9% (inactive).
For `Cc1cccc2sc(N(CCCN(C)C)C(=O)CCS(=O)(=O)c3ccccc3)nc12`, the inhibition runs as follows: (at 10 µM) 78.1% (active); (triplicate retest, at 20 µM) 99.3%.
In the case of `COc1cccc2sc(N(CCCN(C)C)C(=O)CCS(=O)(=O)c3ccccc3)nc12`, for the setting “at 10 µM unless noted”, the inhibition is 14.3% (inactive).
`CC(C)CCNC(=O)c1ccc2c(Cl)c3c(nc2c1)CCC3`: the inhibition (at 10 µM unless noted) is 16.8% (inactive).
As to `Cc1ccc(N(Cc2cc(=O)[nH]c3ccccc23)C(=O)CCl)cc1`, the inhibition (at 10 µM unless noted) is 17.4% (inactive).
Same read-out and setting: next, `O=C(CC(=O)Nc1ccc(Cl)c(Cl)c1)N/N=C/c1ccc(O)cc1`: 21.7% (inactive).
`O=C(CC(O)(C(F)(F)F)C(F)(F)F)Nc1ccc(Cl)c(Cl)c1`: the inhibition is 78.5% (active) (at 10 µM) and 110% (triplicate retest, at 20 µM).
As to `Cc1ccc(NC(=O)C/C(N)=N/O)cc1Cl`, the inhibition (at 10 µM unless noted) was -8.9% (inactive).
For the molecule `COc1ccc(C(=O)C2CCCN(C(=O)c3cc(C)on3)C2)cc1F` (stereo not given), the inhibition (at 10 µM unless noted) is 4% (inactive).
For the molecule `Cc1ccc(/C=N/NC(=O)c2cc3ccccc3cc2O)o1`, the inhibition (at 10 µM unless noted) is -11.5% (inactive).
Same read-out and setting: with `CC(=O)N(C)c1ccc(NC(=O)Nc2cccc3ccccc23)cc1` the figure was 15.8% (inactive); with `CCOc1cc(/C=C/c2nc3ccccc3c(=O)[nH]2)cc(Br)c1OC`, 8.1% (inactive).
The same measure, in the same setting: next, `O=C(c1ccc(CN2CCOCC2)cc1)N1CCN(c2ccccc2F)CC1`: 6.8% (inactive); `COc1ccc2oc(=O)c(C(=O)N3CCN(c4ccccc4F)CC3)cc2c1`: 0.6% (inactive); `O=C(c1cccc2ccccc12)N1CCN(c2ccccc2F)CC1`: 41.1% (active).
On the same count and under the same terms, next, `COc1ccccc1CNC(=O)[C@@H]1CCCN1C(=O)[C@@H]1Cc2ccccc2CN1C(=O)OC(C)(C)C`: -18.4% (inactive); `COc1ccc(NC(=O)CNC(=O)Cc2ccccc2)cc1OC`: -89.6% (inactive).
`COc1ccc(NC(=S)SC)cc1OC`: the inhibition is 73.8% (active) (at 10 µM) and 94.6% (triplicate retest, at 20 µM).
On to `COc1ccc(NS(=O)(=O)c2ccc(NC(C)=O)cc2)cc1OC`, for which the inhibition (at 10 µM unless noted) was 26.3% (inactive).
On the same count and under the same terms, with `Cc1cc(NC(=O)CCN2CCN(Cc3ccccc3)CC2)ccc1Br` the figure was 16.7% (inactive); with `CN(CCO)c1ccc(/C=N/Nc2nncc3ccccc23)cc1`, 3.8% (inactive); with `O=C(C(NS(=O)(=O)c1cccc2nsnc12)c1ccccc1)N1CCN(c2ccccn2)CC1` (stereo not given), 8.1% (inactive).
The same measure, in the same setting: next, `O=C(C(NS(=O)(=O)c1cccc2nsnc12)c1ccccc1)N1CCN(c2ccccc2)CC1` (stereo not given): 34.4% (active); `O=C(O)C(NS(=O)(=O)c1cccc2nsnc12)c1ccccc1` (stereo not given): 15.5% (inactive); `CCOc1ccc(CN2CCN(CCCc3ccccc3)C(CCO)C2)cc1` (stereo not given): 28.9% (inactive).
With `CCn1ccnc1CN(C)C(=O)c1cc(COc2ccc(Cl)cc2OC)on1`, under “at 10 µM unless noted”, the inhibition was -9.7% (inactive).
Still for that read-out and setting: with `CC(C)(C)c1ccc(/C=C/C(=O)NCCCn2ccnc2)cc1` the figure was 1.5% (inactive); with `CCOc1ccccc1-c1nc(CN2CCC(C(=O)N3CCOCC3)CC2)c(C)o1`, 29% (active); with `COc1ccc(F)c(-c2nc(CN3CCC(c4ccccc4)CC3)c(C)o2)c1`, 13.2% (inactive).
The same measure, in the same setting: next, `CCOc1ccccc1-c1cc(C(=O)N2CCOCC2)c2ccccc2n1`: 0.7% (inactive).
As to `CCOc1ccc(CN2CCNC(=O)C2CC(=O)NCCCC2CCCC2)cc1` (stereo not given), the inhibition (at 10 µM unless noted) was 1% (inactive).
On the same count and under the same terms, next, `C/C(=N\NC(=O)c1cc(-c2ccc(O)cc2)nc2ccccc12)c1cccnc1`: -2.6% (inactive).
Still for that read-out and setting: next, `CCOC(=O)CSc1nc2ccc(C)cc2n2cnnc12`: 10.4% (inactive); `COc1ccc(-n2c(SCC(=O)Nc3sc4c(c3C#N)CCCC4)nnc2-c2ccc(O)cc2)cc1`: 40.9% (active); `CCCc1cc(=O)[nH]c(SCC(=O)Nc2sc3c(c2C#N)CCCC3)n1`: 9.4% (inactive).
Take `N#Cc1c(NC(=O)CSc2nc3ccccc3c(=O)n2Cc2ccco2)sc2c1CCCC2`: the inhibition (at 10 µM unless noted) is 20.7% (inactive).
